# Compound activity from PubChem.
# This excerpt belongs to a sample that is enriched for hits.
# FECH inh: inhibitors of human ferrochelatase; P22830; purified FECH, Ni-mesoporphyrin absorbance 550 nm; calls only at 10 µM (by protocol); actives 3.3% (n = 20,000); AID 1671448;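 active = enzyme reaction rate more than 3 SD below the solvent-only control wells on the same plate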;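 also: lower slope than DMSO wells means FECH inhibition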
# Target sequence (P22830 whole entry, looked up): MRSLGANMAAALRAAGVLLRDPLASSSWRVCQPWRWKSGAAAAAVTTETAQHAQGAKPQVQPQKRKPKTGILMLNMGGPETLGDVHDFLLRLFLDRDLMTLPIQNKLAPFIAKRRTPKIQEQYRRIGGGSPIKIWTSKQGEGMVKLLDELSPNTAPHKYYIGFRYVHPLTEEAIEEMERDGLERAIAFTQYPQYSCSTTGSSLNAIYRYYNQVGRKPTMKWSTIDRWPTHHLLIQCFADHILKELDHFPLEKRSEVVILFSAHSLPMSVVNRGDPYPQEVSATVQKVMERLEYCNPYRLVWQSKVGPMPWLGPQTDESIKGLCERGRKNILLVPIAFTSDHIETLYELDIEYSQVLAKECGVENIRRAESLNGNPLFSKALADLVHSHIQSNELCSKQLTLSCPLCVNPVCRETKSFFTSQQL
# Active calls of the source: *; i = inactive; + = active, no number.
SMILES,FECH inh
COC(=O)c1ccc(NC(=O)c2nc3ccccc3n(C)c2=O)cc1,i
COc1ccccc1CN(Cc1cccnc1)C(=O)c1sc(C)nc1C,i
CCSc1ccccc1C(=O)Nc1cc(C)nn1-c1ncnc2c1cnn2-c1ccc(F)cc1,i
Cc1ccc(-c2cc(N3CCN(S(=O)(=O)c4ccc(Br)cc4)CC3)ncn2)cc1,+
Cc1ccc2[nH]c(CN3CCCC3c3ccccn3)nc2c1C (stereo unspecified),i
O=S(=O)(NCc1ccccc1)N1CCC(Cc2noc(C3CC3)n2)CC1,i
CCc1c(C)nc2ncnn2c1Sc1ccccc1NC(=O)Nc1ccc(C)cc1,i
CCCc1c(C)nc2ncnn2c1Sc1ccc(NC(=O)c2cc(OC)c(OC)c(OC)c2)cc1,i
CCOc1ccc(N(Cc2nc3nc(C)cc(C)n3n2)C(=O)c2cccc([N+](=O)[O-])c2)cc1,i
Fc1cccc(F)c1CCC1CCCN(Cc2cscn2)C1 (stereo unspecified),i
O=C(NCc1ccccn1)c1nc[nH]c1C(=O)NCc1ccccc1,+
COc1ccc(Cl)cc1S(=O)(=O)N1CCC(n2c(C(F)(F)F)nc3cccnc32)CC1,i
Cc1cc(C)n2nc(N(Cc3c(F)cccc3Cl)S(=O)(=O)c3ccccc3)nc2n1,i
Cc1cccc(S(=O)(=O)N2CCN(c3nc(C)cc(N(C)C)n3)CC2)c1,i
O=C(CCc1ccccc1)Nc1nc2n(n1)C(c1ccccc1)C=C(c1ccccc1)N2 (stereo unspecified),i
Cc1c(-c2nccn2[C@@H]2CS(=O)(=O)C[C@H]2O)c(=O)n(-c2ccccc2)n1C,i
CCCc1nc(C(=O)N2CCCC3(C2)C(=O)N(C)c2ccccc23)cs1 (stereo unspecified),i
CCCc1nc(C)cc(N2CCNC(=O)CC2)n1,i
CC(=O)Nc1nc2n(n1)C(c1c(F)cccc1Cl)C=C(c1ccc(Cl)cc1)N2 (stereo unspecified),i
CC(C)(C)CNC(=O)c1nc[nH]c1C(=O)NCC(C)(C)C,i
Cc1ccc(-n2ncc3c(-n4nc(C)cc4NC(=O)Cc4ccc(F)cc4)ncnc32)c(C)c1,i
O=C(NC1CC1)C1CCCN(C2CCN(c3ccnc4ccccc34)CC2)C1 (stereo unspecified),i
Cc1n[nH]c(C)c1CCC(=O)NCc1cccnc1N1CCCN(C)CC1,i
Cc1cc(Sc2ccccc2NC(=O)COc2ccc(Cl)cc2)n2nc(-c3ccccc3)nc2n1,i
O=c1c(Nc2ccccc2F)c(-c2ccc3c(c2)CCCC3)c1=O,+
SMILES,FECH inh
CCCc1c(C)nc2ncnn2c1Sc1ccccc1NC(=O)c1ccc(C(C)(C)C)cc1,+
Cc1ccn2c(=O)cc(COc3cccc(NC(=O)c4cccc(Br)c4)c3)nc2c1,i
CCOc1ccccc1C(=O)Nc1ccc(Sc2c(CC)c(C)nc3ncnn23)cc1,+
Cc1cccc(-n2c(CN3CCN(S(=O)(=O)c4cccc(Cl)c4)CC3)nc3cccnc32)c1,i
Cc1cc(NC(=O)COc2ccc(C(C)C)cc2)n(-c2ncnc3c2cnn3-c2cccc(C)c2C)n1,+
Cc1ccn2c(=O)cc(COc3cccc(NC(=O)c4ccco4)c3)nc2c1,+
CN(CCOc1ccccc1)c1ncnc2[nH]ccc12,+
COCCCNc1nc(Nc2ccc(Cl)cc2)c2cnn(-c3ccccc3)c2n1,i
CCC(=O)Nc1ccccc1-c1nnc(SCC(=O)Nc2cccc(C)c2)[nH]c1=O,i
Cc1ccc(-c2nc3cccnc3n2CCN2CCN(C(=O)Nc3c(C)cccc3C)CC2)cc1,i
CCc1c(C)nc2ncnn2c1Sc1ccc(NC(=O)Nc2cc(OC)cc(OC)c2)cc1,i
CCc1c(C)nc2ncnn2c1Sc1ccc(NC(=O)NCc2ccc(C)cc2)cc1,+
CN(Cc1nc(-c2cccnc2)no1)C(=O)CC12CC3CC(CC(C3)C1)C2,i
C/C(=C\c1ccco1)CN(C)CC1CC(=O)N(C2CCCC2)C1 (stereo unspecified),i
Cc1ccc(NC(=O)CN2CCCN(Cc3cccc(F)c3)S2(=O)=O)cc1C,i
Cc1ccc(N2C(=O)CCS2(=O)=O)cc1S(=O)(=O)Nc1cccc(C)c1C,i
O=C1CN(C(=O)CN2c3ccc(Br)cc3-c3ccccc3S2(=O)=O)c2ccccc2N1,i
Cn1c(=O)c(C(=O)NCc2ccc(F)cc2)nc2ccccc21,i
COc1cc(C(=O)N(Cc2nc3nc(C)cc(C)n3n2)c2cccc(C)c2)cc(OC)c1OC,i
O=C(Cc1nc2ccccc2o1)NCc1ccc2nonc2c1,i
CC(C)CC(=O)Nc1nc2n(n1)C(c1c(F)cccc1Cl)C=C(c1ccccc1)N2 (stereo unspecified),+
CC(C)Cc1ccc(S(=O)(=O)NCc2nc3cccnc3n2C(C)C)cc1,i
Cc1c(Cl)cccc1NC(=O)Cc1csc(NC(=O)Nc2cccc(Cl)c2)n1,i
Cc1cccc(NC(=O)NCCc2nc3cccnc3n2-c2ccccc2)c1C,i
COc1cccc(OCC(=O)Nc2cc(C)nn2-c2ncnc3c2cnn3-c2cccc(C)c2C)c1,i
SMILES,FECH inh
CCc1c(C)nc2ncnn2c1Sc1ccc(NC(=O)c2ccccc2Cl)cc1,i
CN1CCN(C(=O)C2CCN(c3ccc(-c4cccs4)nn3)CC2)CC1,i
Cc1ccc2[nH]cc(CCNC(=O)c3ccc(CN4C(=O)CCn5nccc54)cc3)c2c1,i
CSc1nc(NCC(C)O)c(C#N)c(-c2ccccc2)n1 (stereo unspecified),i
Cc1cccc(NS(=O)(=O)c2cc(C(=O)N3CCCC3)cs2)c1C,+
CSc1ccc(CNC(=O)CSc2cc(Oc3cc(C)cc(C)c3)ncn2)cc1,+
Cc1cc(F)ccc1S(=O)(=O)N1CCCn2cncc2C1,i
CCCc1cc(Sc2ccc(NC(=O)c3ccc(C)cc3)cc2)n2ncnc2n1,i
Cc1ccc(S(=O)(=O)NCc2nc3cccnc3n2CC(C)C)cc1C,+
Cc1nc2c(c(=O)[nH]1)CCN(C(=O)c1ccc(CN3CCC(C)CC3)o1)C2,i
CCCCN(Cc1nc2nc(C)cc(C)n2n1)C(=O)c1ccccc1,i
CCc1[nH]c2ccc(CNC(=O)c3cccnc3N3CCOCC3)cc2c1C,i
CCc1cc(Sc2ccccc2NC(=O)c2ccccc2Cl)n2nc(C)nc2n1,i
CCc1ccc(NC(=O)Nc2ccc(Sc3c(CC)c(C)nc4ncnn34)cc2)cc1,i
CCC(=O)Nc1nc2n(n1)C(c1c(F)cccc1Cl)C=C(c1ccc(Cl)cc1)N2 (stereo unspecified),i
O=c1cc(CNc2ccc(Cl)cc2)nc2nc(NCc3ccc(F)cc3)[nH]n12,i
COCC1(C(=O)N(Cc2sccc2C)CC(C)C)CCC1,i
Cc1nc(C(=O)NCCn2ncc3ccccc3c2=O)cs1,i
CN(C(=O)c1ccc(CC2CCCNC2)cc1)C1Cc2ccccc2C1 (stereo unspecified),i
COc1ccc(CCn2cnc(-c3ccccc3)c2-c2cnn(C)c2)cc1O,i
COc1ccc(CN2CCN(C(=O)c3nc4ccccc4n(C)c3=O)CC2)c(OC)c1OC,+
COc1cccc(Nc2nc(NCC3CCCO3)nc3c2cnn3-c2ccccc2)c1 (stereo unspecified),i
COc1ccc(Nc2cc(C)nc(N3CCN(S(=O)(=O)c4ccc(C)c(C)c4)CC3)n2)cc1,i
O=C(NC1CCCCC1)c1nc[nH]c1C(=O)NCc1cccc(C(F)(F)F)c1,+
CCc1ccc(NC(=O)CN2CCN(Cc3ccc(F)cc3)S2(=O)=O)cc1,i
CCCNC(=O)c1[nH]cnc1C(=O)NC1CCCC1,i
O=C(Nc1nc2n(n1)C(c1c(F)cccc1Cl)C=C(c1ccccc1)N2)c1ccccc1F (stereo unspecified),i
COc1ccc(OC)c(S(=O)(=O)Nc2cnc(N3CCOCC3)c(C(=O)O)c2)c1,i
